Rows were chosen to be rich in hits. Some 3.7% of all compounds tested hit in one or more screens of this group.
Tb PYK inh – T. brucei pyruvate kinase inhibition; Q57TT1; TbPYK enzyme, Kinase-Glo Plus ATP luminescence, 45 min; Potency, µM (titrated, usually from 76.8 µM), for the others: top-dose activity, negative = inhibition, usual class: inhibitors; 410,000 tested, 0.12% active; further: nearly all actives have a fitted effect of over 50% in size
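T. brucei PYK with substrate was exposed to pin-transferred compounds across a concentration series, then started with 130 uM ADP (final). After 45 min at room temperature, Kinase-Glo Plus luminescence was read, normalized and curve-fitted.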
FMDV antiviral – antivirals against foot and mouth disease virus | Potency, µM (top dose mostly 57.9 µM), inactives show top-dose activity change, negative = inhibition, usual class: inhibitors | FMDV antiviral cell-based qHTS | 410,000 tested, 1.2% active; calls by dose curve; tested in HEK293T cells; further: read-out not given here; nearly all actives have a fitted effect of over 45% in size
RE007 growth inh – less growth of the S. pombe RE007 Vpr strain; 360,000 tested, 0.21% active; S. pombe RE007 Vpr strain, BacTiter-Glo ATP luminescence, 24 h; Potency, µM (highest dose often 92.2 µM), for inactives: at the top dose activity change, negative = less growth, hits mostly inhibitors; active means well fitted falling curve with a large enough effect; inconclusive means small, poorly fitted or top-dose-only effect; inactive means no such curve, though single readings can be large or run the other way; further: nearly all actives have a fitted effect of over 50% in size
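Fission yeast RE007 carrying one integrated HIV-1 vpr copy, seeded at OD 0.01 in PMG+AL medium with 23 nL pinned compound. Grown 24 h at 30 degrees; viability read by BacTiter-Glo luminescence after 5 min.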
Sm TGR block – inhibitors of Schistosoma mansoni thioredoxin glutathione reductase. 360,000 tested, 3% active. purified TGR, DTNB reduction, TNB absorbance 405 nm. Q962Y6. Potency, µM (top dose mostly 114 µM), for the others: at the top dose activity change, negative = inhibition, hits mostly inhibitors; further: nearly all actives have a fitted effect of over 60% in size
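Kinetic colorimetric format: TGR-catalysed, NADPH-driven DTNB reduction monitored via TNB absorbance. Enzyme dispensed at 20 nM; compound exposure 15 min at room temperature before reaction start.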
* = called active by the depositor; u = inconclusive; x = not tested or not shown; [ ] = dose if it differs, or a comment. Unless noted, the call rests on the fitted dose curve; in most records, active means well fitted curve in the direction sought with a large enough effect; inconclusive means small, poorly fitted or top-dose-only effect, or another doubt; inactive means no such curve, though single readings can be large; an effect the other way counts as inactive or inconclusive. On the % scale 0 is the no-effect control and ±100 the full control effect; potency means the concentration at half of the fitted maximal effect.

SMILES	Tb PYK inh	FMDV antiviral	RE007 growth inh	Sm TGR block
COc1ccc(CN(C)CC2CCCN(CCc3ccc(F)cc3)C2)cc1OC (centres undefined)	-20.2%	-1.1%	-10.4%	0.0%
COc1ccc(OCC(=O)Sc2ccc(C)cc2)cc1	-14.6%	u	-26.7%	3.16µM*
C(=C\c1sc(Nc2ccccc2)n[n+]1-c1ccccc1)/c1ccccc1	-14.0%	6.31µM*	-3.6%	x
COc1ccc(CNC(=O)[C@H](Cc2ccccc2)NC(=O)C2CCNCC2)cc1	-5.2%	-12.9%	9.0%	31.6µM*
O=C1C(=O)N(C2CCN(C(=O)c3ccc(Cl)cc3)CC2)CCN1Cc1ccc(F)cc1	-4.4%	-13.7%	x	-17.7%
O=c1cc(CCl)[nH]c2nc3ccccc3n12	2.3%	-10.4%	-2.0%	22.4µM*
COc1ccc(CC(=O)Nc2cccc(-c3nnc(-c4cccc(C)c4)o3)c2)cc1OC	-2.4%	39.8µM*	9.2%	7.3%
COc1ccc(-c2nn(-c3ccccc3)cc2/C=C2/SC(=S)N(CCC(=O)O)C2=O)cc1	8.8%	-16.7%	2.9%	-15.1%
O=C(NC1CCCC1)c1ccc(CS(=O)(=O)Cc2ccccc2Cl)o1	3.2%	-1.6%	1.8%	-32.0%
CC1Cc2ccccc2N1C(=S)NC(=O)c1ccco1 (centres undefined)	-9.1%	-7.6%	2.9%	-16.4%
COc1ccc(CNC(=O)c2ccc3nc(C(C)C)oc3c2)cc1OC	-9.5%	-22.7%	x	-9.0%
O=C(NC1CCCCCC1)c1ccc(CS(=O)(=O)Cc2ccccc2F)o1	-7.5%	0.7%	-4.1%	22.4µM*
COc1ccc(-c2csc(-c3c(N)c(C(=O)c4ccccc4)n4ccccc34)n2)cc1OC	-2.5%	-16.0%	x	-9.6%
O=C1NC(=O)C(=Cc2ccccc2Oc2ccc(F)cc2)C(=O)N1	-36.0%	-1.9%	0.9%	70.8µM*
O=C(CNC(=O)C12CC3CC(CC(C3)C1)C2)N1CCN(S(=O)(=O)/C=C/c2ccccc2)CC1	-1.9%	39.8µM*	-13.8%	1.6%
CN(C)c1ccc(CNC(=O)C2CCN(Cc3cc4ccccc4n3Cc3ccccc3)CC2)cc1	5.4%	-19.5%	x	1.4%
CC(=O)Nc1cccc(C2=CC(c3ccco3)n3ncnc3N2)c1 (centres undefined)	x	x	x	12.6µM*
CCn1c(=O)cc(OCC(=O)N(C)c2ccc(OC)cc2)c2ccccc21	1.2%	-14.7%	x	-2.7%
COc1ccc(OCC(=O)N/N=C/C(C)=C/c2ccco2)c(Br)c1	2.5%	32.6%	-10.4%	39.8µM*
Cc1ccc(NC(=O)CSc2nc3c(sc4ccccc43)c(=O)n2CCCC(=O)NC2CCCC2)cc1C	4.1%	-6.3%	x	0.1%
S=c1[nH]nc(COc2ccccc2)n1/N=C/C=C/c1ccccc1	u	-1.9%	-1.0%	5.5%
O=C(NCc1cccnc1)c1ccc(CS(=O)(=O)Cc2ccc(Cl)cc2)o1	3.7%	-29.7%	8.8%	u
CC(=O)NC(Cc1c[nH]c2ccccc12)C(=O)OCC(=O)Nc1ccc2c(c1)OCO2 (centres undefined)	8.6%	-5.1%	1.8%	10µM*
CC(C)c1ccc(N(C(=O)c2snc(C(N)=O)c2N)C(C(=O)NCC2CCCO2)c2ccc(N(C)C)cc2)cc1 (centres undefined)	-6.3%	17.8µM*	-8.3%	24.9%
O=c1cnc2cnc(N3CCNCC3)nc2n1Cc1ccc(F)cc1	x	-7.9%	x	x
SMILES	Tb PYK inh	FMDV antiviral	RE007 growth inh	Sm TGR block
CCCc1c(-c2ccc(F)cc2F)ncn1Cc1ccccc1OC	1.7%	u	u	x
O=C(NC(=S)Nc1ccc(Cl)c(C(=O)O)c1)c1ccco1	-1.8%	26.7%	17.7%	44.7µM*
COCCn1c(CCC(=O)O)ccc1-c1cccs1	0.9%	-3.7%	10.2%	14.1µM*
COc1ccc(N2C(=O)CC(Sc3nc(C)cc(C)c3C#N)C2=O)cc1 (centres undefined)	-4.0%	x	-11.6%	u
COc1cc(OC)c(OC)cc1CNC(=O)c1cccc(S(=O)(=O)N2CCc3ccccc3C2)c1	-8.8%	11.2µM*	-11.3%	3.7%
COCCCN1C(=O)c2[nH]nc(-c3ccccc3O)c2C1c1ccc(OCc2ccccc2)cc1 (centres undefined)	-2.0%	u	x	0.9%
CCC1CN(CCC(=O)NC2CCOC(C)(C)C2)Cc2cc(OC)ccc2O1 (centres undefined)	x	-8.8%	x	x
Cc1cnc(CNc2cc(-c3ccccc3CN(C)C)ncn2)cn1	x	-6.9%	x	x
Cc1noc(-c2ccc(-c3noc(-c4ccc(Cl)cc4)n3)cc2)n1	5.0%	-4.8%	x	9.8%
Cc1nn(Cc2ccc(Cl)cc2Cl)c(C)c1NC(=O)CCl	6.3%	22.4µM*	16.1%	39.8µM*
Clc1ccccc1-c1cc(NCc2ccccc2)ncn1	x	16.4%	x	x
Cc1cccc(N2CCC(N3CCN(C4CCCCC4)C(CCO)C3)CC2)c1C (centres undefined)	0.0%	u	-14.8%	5.01µM*
CCC(=O)N(CCC(c1ccco1)C(C)C)Cc1ccccc1 (centres undefined)	-5.3%	u	-21.0%	0.0%
CCC(COC)Oc1cc(NCc2ccccc2)c2ncn(C(C)C)c2c1 (centres undefined)	-18.9%	-9.1%	-12.3%	28.2µM*
CCc1ccc(OCC(=O)N(Cc2cccs2)c2ccc(Cl)cc2)cc1	-6.2%	0.0%	x	-0.7%
CN1C(=O)/C(=C/c2cccc([N+](=O)[O-])c2)C(=O)N1c1ccccc1	u	31.6µM*	-12.1%	25.1µM*
Cc1cccc(C)c1NC(=O)CCCSc1nnc(-c2ccc(F)cc2)n1-c1ccccc1	-16.7%	u	x	0.1%
CCOC(=O)c1ccccc1NC(=O)c1nn(-c2ccc(C)cc2)c(=O)n(C)c1=O	-1.6%	-19.0%	x	7.5%
O=C(NCCN1CCN(c2cccc(Cl)c2)CC1)Nc1ccccc1C(F)(F)F	2.9%	-4.5%	x	6.9%
COc1ccc(Cl)cc1NC(=O)c1cc(S(=O)(=O)N(C)Cc2ccccc2)ccc1F	1.2%	0.1%	x	2.5%
COC(=O)c1cc(=O)n(Cc2ccco2)c(=Nc2ccc(F)cc2)s1	-3.9%	28.2µM*	7.3%	u
CN(CCC#N)C(=O)CSc1nnc(-c2ccco2)n1N	-1.4%	2.1%	4.9%	0.0%
Cc1ccc(S(=O)(=O)c2ccc([N+](=O)[O-])o2)cc1	-8.6%	17.8µM*	7.94µM*	x
CC1(C2CC2)NC(=O)N(CC(=O)N2CCN(c3cccc(C(F)(F)F)c3)CC2)C1=O (centres undefined)	1.0%	35.5µM*	-11.8%	x
Cc1ccc(C(=O)Nc2cccc(NC(=O)c3ccc(C)c([N+](=O)[O-])c3)n2)cc1[N+](=O)[O-]	-3.5%	u	6.7%	-0.1%
